# A number with no mark means an inactive call. Active and inactive are the calls of the source.
# Assay: PSAC antagonists in infected red cells, primary screen, cell-based, P. falciparum Indochina, OD700, 1 h (AID 1154)
# Conditions: P. falciparum Indochina infected RBC osmotic lysis, higher = more signal, called active from +8 up or from −8 down
row,SMILES,z-score
1,CC(C)c1ccc(NN2C(C(O)c3ccc(F)cc3)C=CC3C(=O)N(c4ccccc4)C(=O)C32)cc1 (centres undefined),3.82
2,CO[C@H]1O[C@H](CO)[C@@H](OC(=O)Nc2ccc3c(c2)OCO3)[C@H](OC(=O)Nc2ccc3c(c2)OCO3)[C@@H]1OC(=O)Nc1ccc2c(c1)OCO2,11 (active)
3,CCCNC(=O)[C@@H]1c2ccccc2C(=O)N(Cc2ccc(OC(F)(F)F)cc2)[C@H]1c1ccc(CO)cc1,1.23
4,CCOC(=O)C[C@H]1[C@H](OC(=O)c2cc3ccccc3oc2=O)[C@@H](NC(=O)c2ccccc2)c2cc(OCCCO)ccc2N1C(=O)c1ccccc1,0.609
5,CCCNC(=O)[C@@]1(C)c2ccccc2C(=O)N(c2ccc(C)cn2)[C@H]1c1ccc(CO)cc1,1.57
6,CC(C)C(O)C1C=CC2C(=O)N(c3ccccc3)C(=O)C2N1Nc1ccccc1 (centres undefined),1.2
7,CCCCC(CC)C(O)C1C=CC2C(=O)N(c3ccccc3)C(=O)C2N1Nc1ccc(C#N)cc1 (centres undefined),9.85 (active)
8,COc1ccc(CCNC(=O)[C@@]2(Cc3ccccc3I)c3ccccc3C(=O)N(C3CCCCC3)[C@H]2c2ccc(CO)cc2)cc1,3.52
9,[N-]=[N+]=Nc1ccccc1C[C@@]1(C(N)=O)N=C(c2ccc(OCCCO)cc2)O[C@@H]1c1ccccc1N=[N+]=[N-],30.4 (active)
10,C=CCN1C(=O)[C@]2(CCS(=O)(=O)c3ccccc3)N=C(c3ccc(OCCCO)cc3)O[C@@H]2c2ccccc21,29.1 (active)
11,NC(=O)NCC#Cc1ccc2c(c1)[C@]1(C(=O)N2)[C@H](c2ccccc2OCCO)N2[C@H](c3ccccc3)[C@H](c3ccccc3)OC(=O)[C@H]2[C@@H]1C(=O)O,1.07
12,NCCCCCNC(=O)[C@H]1C[C@H]2C(=O)N3CCC[C@H]3C(=O)N2[C@H]1c1cccc(OCCO)c1,3.03
13,COc1ccc([Si](C)(C)[C@@H]2[C@@H](CCO)O[C@]3(C(=O)N(Cc4cccc(NC(=O)[C@H](C)O)c4)c4ccccc43)[C@H]2C)cc1,9.14 (active)
14,CCCCN1CC=CC23O[C@@H]4/C=C\CCCOC(=O)C4[C@H]2C(=O)N(CCO)[C@@H]3C1=O (some centres undefined),0.978

# Assay: PSAC antagonists in infected red cells, primary screen, cell-based, P. falciparum Indochina, OD700, 2 h (AID 1155);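 further: lysis reports solute entry through the parasite surface anion channel PSAC; channel blockers reduce lysis of infected cells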
# Conditions: P. falciparum Indochina infected erythrocytes, osmotic lysis OD700; higher = more signal, called active from +8 up or from −8 down
row,SMILES,z-score
1,[N-]=[N+]=NCc1ccccc1[C@@H]1OC(c2ccc(OCCCO)cc2)=N[C@]1(CCS(=O)(=O)c1ccccc1)C(=O)O,4.31
2,CC1CC/C=C\[C@H]2OC34C=CCN(c5ccc(Cl)cc5)C(=O)[C@H]3N(C(C)CO)C(=O)[C@]4(C)C2C(=O)O1 (some centres undefined),0.67
3,C=CC[C@]1(C(=O)N2CCCCC2)N=C(c2ccc(OCCCO)cc2)O[C@H]1c1ccccc1CN=[N+]=[N-],4.57
4,COc1ccc([Si](C)(C)[C@H]2[C@H](CC(=O)N3CCC[C@H]3CO)O[C@@]3(C(=O)N(Cc4ccc(N5CCOC5=O)cc4)c4ccccc43)[C@@H]2C)cc1,1.8
5,Cc1cc(C)c(C(O)C2C=CC3C(=O)N(c4ccccc4)C(=O)C3N2Nc2ccccc2F)c(C)c1 (centres undefined),1.35
6,CC[C@@H]1O[Si](C(C)C)(C(C)C)c2c1cc(-c1cc(C)c(OC)c(C)c1)nc2-c1ccc(Oc2ccccc2)cc1,0.26
7,O[C@@H](Cc1ccccc1)[C@@H](/C=C/C1CC1)N(CC#Cc1ccccc1)Cc1ccccc1Br,1.37
8,COC(=O)C/C=C/C[C@]1(O)C(=O)N(C)c2ccccc21,-0.562
9,C=CC[C@@]1(C(=O)NCCCOC)N=C(c2ccc(OCCCO)cc2)O[C@@H]1c1ccccc1N=[N+]=[N-],29.4 (active)
10,COC(=O)[C@@H]1N=C(c2ccc(OCCCO)cc2)O[C@@H]1C,2.23
11,CCCC=C(CCC)[C@@H](NC(=O)c1cccs1)c1ccc(C(=O)OC)cc1,-0.864
12,COc1cc(NN2C(C(O)c3cc(OC)c(OC)c(OC)c3)C=CC3C(=O)N(C)C(=O)C32)cc(OC)c1OC (centres undefined),0.0378
13,COc1cc(OC)c(C(O)C2C=CC3C(=O)N(Cc4ccccc4)C(=O)C3N2n2cnnc2)cc1Br (centres undefined),-0.731
14,C=CCC(OC(C)=O)[C@@H]1[C@@H](N(Cc2cc3ccccc3o2)C(=O)Cc2ccc(F)cc2)c2cc(OCCCO)ccc2N1C(=O)Cc1ccc2ccccc2c1 (some centres undefined),0.62
15,COc1ccc(CCNC(=O)[C@@H]2c3ccccc3C(=O)N(C3CCCCC3)[C@H]2c2ccc(CO)cc2)cc1,0.163
16,C[N+](C)(C)CCCC[C@@H]1NC(=O)[C@@H]2C[C@H](C(=O)NCCCCCCN)[C@H](c3cccc(OCCO)c3)N2C1=O,0.679
17,O=C1C2C=CC(C(O)C3CC=CCC3)N(Nc3ccccc3)C2C(=O)N1c1ccccc1 (centres undefined),-0.228
18,O=C1C2C=CC(C(O)c3ccco3)N(Nc3ccccc3F)C2C(=O)N1c1ccccc1 (centres undefined),1.05

row,SMILES,z-score
1,COC(=O)c1c(CC[C@@H](CO)NC(=O)N2CCC[C@H]2Cn2cc(C3(O)CCCCC3)nn2)oc(C(C)=O)c1C(=O)OC,0.092
2,C=C(/C(=C/C[C@H](OC(=O)c1ccncc1)c1ccc(CO)o1)c1cnc2ccccc2c1)C(C)C,1.37
3,COCC(=C=CC[C@H](O)c1ccccc1OCCO)C[C@H](O)c1ccccn1,1.12
4,CC(C)c1ccc(NN2C(C(O)c3ccc(F)cc3)C=CC3C(=O)N(c4ccccc4)C(=O)C32)cc1 (centres undefined),1.76
5,CO[C@H]1O[C@H](CO)[C@@H](OC(=O)Nc2ccc3c(c2)OCO3)[C@H](OC(=O)Nc2ccc3c(c2)OCO3)[C@@H]1OC(=O)Nc1ccc2c(c1)OCO2,1.62
6,CCCNC(=O)[C@@H]1c2ccccc2C(=O)N(Cc2ccc(OC(F)(F)F)cc2)[C@H]1c1ccc(CO)cc1,-0.146
7,CCOC(=O)C[C@H]1[C@H](OC(=O)c2cc3ccccc3oc2=O)[C@@H](NC(=O)c2ccccc2)c2cc(OCCCO)ccc2N1C(=O)c1ccccc1,-1.44
8,CCCNC(=O)[C@@]1(C)c2ccccc2C(=O)N(c2ccc(C)cn2)[C@H]1c1ccc(CO)cc1,0.123
9,CC(C)C(O)C1C=CC2C(=O)N(c3ccccc3)C(=O)C2N1Nc1ccccc1 (centres undefined),-0.4
10,CCCCC(CC)C(O)C1C=CC2C(=O)N(c3ccccc3)C(=O)C2N1Nc1ccc(C#N)cc1 (centres undefined),2.68
11,COc1ccc(CCNC(=O)[C@@]2(Cc3ccccc3I)c3ccccc3C(=O)N(C3CCCCC3)[C@H]2c2ccc(CO)cc2)cc1,0.502
12,[N-]=[N+]=Nc1ccccc1C[C@@]1(C(N)=O)N=C(c2ccc(OCCCO)cc2)O[C@@H]1c1ccccc1N=[N+]=[N-],25.3 (active)
13,C=CCN1C(=O)[C@]2(CCS(=O)(=O)c3ccccc3)N=C(c3ccc(OCCCO)cc3)O[C@@H]2c2ccccc21,23.3 (active)
14,NC(=O)NCC#Cc1ccc2c(c1)[C@]1(C(=O)N2)[C@H](c2ccccc2OCCO)N2[C@H](c3ccccc3)[C@H](c3ccccc3)OC(=O)[C@H]2[C@@H]1C(=O)O,-0.525
15,NCCCCCNC(=O)[C@H]1C[C@H]2C(=O)N3CCC[C@H]3C(=O)N2[C@H]1c1cccc(OCCO)c1,0.598
16,COc1ccc([Si](C)(C)[C@@H]2[C@@H](CCO)O[C@]3(C(=O)N(Cc4cccc(NC(=O)[C@H](C)O)c4)c4ccccc43)[C@H]2C)cc1,2.91
17,CCCCN1CC=CC23O[C@@H]4/C=C\CCCOC(=O)C4[C@H]2C(=O)N(CCO)[C@@H]3C1=O (some centres undefined),1.05

# Source: PubChem BioAssay
